Measured values taken from the supplement of paper PMC6555819.

Assays:
Assay in all cases: PBM binding z-score (relative to random genomic background probes); higher = stronger binding; sequences stand for … in GC…GCGATTGACAGCGTAGAATGAAGG
[1] = test system: PPARg:RXRa DBDmut IVT, anti-RXR (DBD mutation: RXRa K156A/R161A, NR concentration 270 nM, RXRa partner concentration 90 nM)
How it was run: (§1)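 Binding z-scores were set against random background probes. The data came from custom Agilent 4×180K protein-binding microarrays carrying double-stranded probes with 34-nt variable regions, incubated 1 h with ligand-free nuclear receptor dimers. Partner-specific antibodies detected binding, and scanned fluorescence was regression-normalized.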

[2] = test system: PPARg:RXRa IVT, anti-PPARg (NR concentration 270 nM, RXRa partner concentration 90 nM)
How it was run: as §1

[3] = test system: PPARg DBDmut:RXRa IVT, anti-PPARg (DBD mutation: PPARg1 K132A/R137A, NR concentration 270 nM, RXRa partner concentration 90 nM)
How it was run: as §1

[4] = test system: PPARg DBDmut IVT, anti-PPARg (DBD mutation: PPARg1 K132A/R137A, NR concentration 270 nM)
How it was run: as §1

[5] = test system: PPARg homodimer (NR concentration 180 nM)
How it was run: as §1

[6] = test system: PXR:RXRa (NR concentration 270 nM, RXRa partner concentration 90 nM)
How it was run: as §1

[7] = test system: PXR homodimer (NR concentration 270 nM)
How it was run: as §1

[8] = test system: RARa:RXR (NR concentration 270 nM, RXRa partner concentration 90 nM)
How it was run: as §1

[9] = test system: RARa homodimer (NR concentration 270 nM)
How it was run: as §1

[10] = test system: RARb:RXRa (NR concentration 270 nM, RXRa partner concentration 90 nM)
How it was run: as §1

[11] = test system: RARb homodimer (NR concentration 270 nM)
How it was run: as §1

[12] = test system: RARg:RXRa (NR concentration 270 nM, RXRa partner concentration 90 nM)
How it was run: as §1

[13] = test system: RARg homodimer (NR concentration 270 nM)
How it was run: as §1

[14] = test system: RXRa DBDmut IVT, anti-RXR (DBD mutation: RXRa K156A/R161A, NR concentration 90 nM)
How it was run: as §1

[15] = test system: RXRa homodimer (NR concentration 180 nM)
How it was run: as §1

[16] = test system: THRa:RXRa (NR concentration 90 nM, RXRa partner concentration 90 nM)
How it was run: as §1

[17] = test system: THRa homodimer (NR concentration 90 nM)
How it was run: as §1

[18] = test system: VDR homodimer (NR concentration 270 nM)
How it was run: as §1

Sequence | PBM binding z-score [1] | PBM binding z-score [2] | PBM binding z-score [3] | PBM binding z-score [4] | PBM binding z-score [5] | PBM binding z-score [6] | PBM binding z-score [7] | PBM binding z-score [8] | PBM binding z-score [9] | PBM binding z-score [10] | PBM binding z-score [11] | PBM binding z-score [12] | PBM binding z-score [13] | PBM binding z-score [14] | PBM binding z-score [15] | PBM binding z-score [16] | PBM binding z-score [17] | PBM binding z-score [18]
GCTATTAGTTGAAACGGCAACCGAATGATTCTCG | 0.254 | -0.276 | -0.0416 | -0.0923 | 0.137 | -0.267 | 0.122 | -0.411 | -0.177 | -0.226 | -0.548 | -0.122 | -0.103 | 0.644 | -0.226 | -0.488 | -0.463 | -0.198
GCTGACGGGTCAAAGGTTATAGCATGAATAGAAT | 1.23 | 4.56 | 0.893 | 0.679 | 3.42 | 5.8 | 0.288 | 8.03 | 0.75 | 4.63 | 3.04 | 6.46 | 4.08 | 1.66 | 9.14 | 3.85 | -0.263 | 0.919
CCTACTGGGCCATCAGGCCATTGATATCAACGTT | 3.85 | 3.8 | -0.657 | -0.731 | 0.142 | -0.281 | -0.336 | -0.428 | -0.00311 | 0.28 | 0.414 | -0.00329 | 0.297 | -0.604 | -0.42 | 0.561 | 0.656 | -0.112
CCGACTGGGCCAAAGGTCATTGATTCCAATGCTC | 3.83 | 5.72 | -0.642 | 0.24 | 4.69 | 5.36 | 1.79 | 5.72 | 0.97 | 4.52 | 4.58 | 5.54 | 4.4 | 1.57 | 5.7 | 3.21 | 0.644 | 2.4
CCGACTGGGGCATAAGGTTACCATGAGCCAGCCC | 2.64 | 3.31 | -0.794 | -1.56 | 0.331 | 0.16 | -0.667 | 1.16 | 0.564 | 1.55 | 1.89 | 1.81 | 0.826 | -0.562 | 1.32 | 2.05 | 1.17 | -0.247
CCAGACAGGAGAGAAGGTAACTCAGCCTCGATTA | -0.43 | -0.372 | -0.415 | -0.373 | 0.786 | -0.0804 | 0.0829 | -0.197 | 0.0212 | -0.091 | 0.0999 | -0.0304 | 0.0804 | 0.0336 | 0.0715 | 0.145 | 0.357 | 0.0493
TCATATAAGTAATACAGGTGAAAGTCGGCATCTA | 3.37 | 1.87 | 0.985 | 0.83 | 1.07 | 0.888 | 0.782 | 1.1 | 1.95 | 0.567 | 0.481 | 0.675 | 0.621 | 2.03 | 1.42 | 0.662 | 0.191 | 0.605
ATCGAAAGGTCTTGAGGTGAGTATACAGAAAGGC | -0.431 | 1.56 | 0.61 | 0.602 | 0.325 | 0.409 | -0.368 | 1.43 | 0.103 | 2.13 | 1.41 | 1.77 | 1.87 | -0.483 | 1.48 | 2.34 | 1.21 | -0.0653
CGTCCAAGGTCAAGGTCAGAGAAAGAGACTCGAA | 4.02 | 4.66 | 0.309 | -0.449 | 3.52 | 4.81 | 1.27 | 5.48 | 2.01 | 5.62 | 4.83 | 6.78 | 7.97 | 3.66 | 6.72 | 4.16 | 3.41 | 3.04
ACTAGTTGGGCAGCTGAGGTCACACACAATTCGG | 1.04 | 1.73 | 0.77 | 0.164 | 2.17 | 4.46 | 1.48 | 4.23 | 0.707 | 3.05 | 3.83 | 3.56 | 3.17 | 1.21 | 3.56 | 4.63 | 4.73 | 2.9
ATCGATAGGTCGTGAGGTGAGTATACAGAAAGGC | -0.14 | 1.35 | 1 | 0.371 | 0.792 | 1 | 0.158 | 1.94 | 0.167 | 1.97 | 1.39 | 2.16 | 1.84 | 0.0211 | 2.15 | 2.47 | 1.33 | 0.361
CCGACTGGGGCCAAGGTTACCATACTCAGTACGA | 0.261 | 1.58 | -1.03 | -0.715 | 0.238 | 0.644 | 0.142 | 1.14 | -0.0443 | 1.77 | 1.87 | 0.875 | 1.17 | 0.424 | 1.12 | 1.88 | 1.07 | 0.551
ACAGACAGGTGAGTGTAGGTAACTCAGCTGGACG | 0.831 | 1.24 | -0.529 | -0.0544 | 0.128 | -0.121 | 0.0184 | 0.216 | 0.676 | 0.392 | -0.178 | 0.259 | 0.401 | -0.328 | 0.232 | 1.33 | -0.572 | -0.361
CGTCCAAGGTCCAAGGTCAGTGAAGAGATGACGG | -0.345 | 0.595 | -0.804 | -0.592 | 1.34 | 1.67 | 0.584 | 2.28 | 0.674 | 3.29 | 3.34 | 2.9 | 3.28 | 1.38 | 2.23 | 2.99 | 1.89 | 1.73
CTAACTAGGTCATTGACAGGACAGTGAATAGTAA | 8.21 | 8.94 | 4 | 4.56 | 0.99 | 1.52 | 0.32 | 2.14 | 0.687 | 3.66 | 2.61 | 4.49 | 4.43 | 2.41 | 2.33 | 2.85 | 0.816 | 1.14
